Screening results deposited in PubChem BioAssay by NMMLSC.
The list is not random: actives were taken first. Their share in the collection is about 0.93%.
RPL19A-GFP yeast = yeast TOR pathway RPL19A-GFP modulation; S. cerevisiae RPL19A-GFP strain, flow cytometry, 3 h; stronger effect = lower value; percent response vs DMSO, % at 10 µM; 330,000 tested, 0.3% active; AID 2025;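 active = percent response vs DMSO below 50%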;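 note: median channel GFP fluorescence of the barcoded RPL19A-GFP strain; ratio of sample median GFP to plate DMSO average so 100% = DMSO; lower means less RPL19A-GFP as with rapamycin TOR inhibition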
LAP4 TOR yeast = yeast TOR pathway LAP4-GFP modulation | S. cerevisiae LAP4-GFP multiplex, flow cytometry GFP, 3 h; median GFP as percent of DMSO wells | GFP response vs DMSO, % at 10 µM | 320,000 tested, 0.34% active | AID 2023;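 active = GFP response vs DMSO above a set limit, about the screen mean plus 3 SD, cut at about 150% in these data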
CIT2 TOR yeast = yeast TOR pathway CIT2-GFP modulation; GFP response vs DMSO, % at 10 µM; 320,000 tested, 0.065% active; S. cerevisiae CIT2-GFP strain, flow cytometry, 3 h; 100 means same as DMSO wells;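 active = GFP response relative to DMSO above a set limit, near the screen mean plus 3 SD, cut at about 150% in these data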;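 note: ratio of well median GFP fluorescence to mean of DMSO wells on the plate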
MEP2-GFP yeast = modulators of TOR pathway MEP2-GFP in S. cerevisiae; GFP response vs DMSO, % at 10 µM; AID 2016; 330,000 tested, 0.51% active; S. cerevisiae MEP2-GFP strain, flow cytometry GFP, 3 h; 100% = DMSO control level;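 active = GFP response versus DMSO above a set limit, roughly screen mean plus 3 SD, cut at about 180% in these data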;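 note: median GFP fluorescence of the barcode-gated MEP2-GFP cells per well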
AGP1 TOR yeast = yeast TOR pathway AGP1-GFP modulation; S. cerevisiae AGP1-GFP multiplex flow cytometry, 3 h; GFP as percent of DMSO wells; GFP response vs DMSO, % at 10 µM; 320,000 tested, 0.02% active; AID 2066;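 active = GFP response relative to DMSO above a set limit, near screen average plus 3 SD, cut at about 150% in these data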;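 note: median GFP channel fluorescence of the gated AGP1 strain per well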
LAP4 cherry2 = second confirmation of modulators of TOR reporter LAP4-GFP in yeast. shares compounds with LAP4 TOR yeast. S. cerevisiae LAP4-GFP strain, flow cytometry GFP, 3 h. GFP response vs DMSO, % at 10 µM. 590 tested, 20% active. AID 2621;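 active = GFP signal as percent of the solvent control above about 150%, meaning raised reporter expression, limit read from the data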;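 note: ratio of well median GFP fluorescence to plate DMSO mean so 100% = DMSO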
MEP2-GFP pick2 = reconfirmed MEP2-GFP TOR pathway modulator in yeast; AID 2622; S. cerevisiae MEP2-GFP strain, flow cytometry GFP, 3 h; GFP response vs DMSO, % at 10 µM; 590 tested, 10% active; shares compounds with LAP4 TOR yeast;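 active = GFP signal above 150% of the solvent control wells, that is a rise of more than half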;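 note: median channel GFP fluorescence of all gated yeast cells per well; ratio of median GFP to plate DMSO average so 100% = DMSO level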
RPL19A GFP CP2 = second confirmation of modulators of TOR reporter RPL19A-GFP in yeast. shares compounds with LAP4 TOR yeast. S. cerevisiae RPL19A-GFP strain, flow cytometry GFP, 3 h; stronger effect = lower value; 100% means same as DMSO wells. GFP response vs DMSO, % at 10 µM. 590 tested, 3% active;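 active = under 65% GFP response relative to DMSO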;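 note: median GFP channel fluorescence per well over the all cells gate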
CIT2 GFP CP2 = yeast CIT2-GFP TOR reporter modulation, second cherry pick; shares compounds with LAP4 TOR yeast; S. cerevisiae CIT2-GFP strain, flow cytometry GFP, 3 h; DMSO control wells read 100%; GFP response vs DMSO, % at 10 µM; 590 tested, 8% active; AID 2624;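 active = GFP response vs DMSO above about 150%, limit read from the data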;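 note: median green fluorescence per well over all gated yeast cells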
AGP1 GFP CP2 = reconfirmed modulator of AGP1-GFP TOR reporter in yeast; shares compounds with LAP4 TOR yeast; S. cerevisiae AGP1-GFP strain, flow cytometry GFP, 3 h; percent response vs DMSO, % at 10 µM; 590 tested, under 10 active; AID 2643;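 active = over 150 percent of DMSO response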;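 note: median GFP channel fluorescence over all cells without mother daughter split; sample median GFP divided by mean DMSO control so 100% equals DMSO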
s288c autofluor = compound is autofluorescent in yeast s288c cells; shares compounds with LAP4 TOR yeast; S. cerevisiae s288c, 520 nm autofluorescence, flow cytometry, 3 h; stronger effect = higher value; zero means same as solvent-only cells; fluorescence change (kMESF span) at 33 µM; 610 tested, under 10 active; AID 2757;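 active = fluorescence span over the dose series, or activity score, above about 33, limit read from the data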
s288c autofl DR = yeast s288c autofluorescence artifact in dose response; shares compounds with LAP4 TOR yeast; 110 tested, under 10 active; fluorescence change (span) at 33 µM; S. cerevisiae s288c parental, compound autofluorescence, flow cytometry, 3 h;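 active = fluorescence change span, or the activity score built from it, above 25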
TORC1 bypass gr = wildtype yeast growth loss with TORC1 bypass cells unaffected; shares compounds with LAP4 TOR yeast; S. cerevisiae BY4741 spot growth rating, 48-72 h; stronger effect = lower value; growth rating (0-3) at 30 µM; 120 tested, under 10 active;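 active = growth rating at most 1 for wild type yeast while the TORC1 bypass strain still grows fully, rated 3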
* = called active by the depositor; . = not tested or not shown.

SMILES	RPL19A-GFP yeast	LAP4 TOR yeast	CIT2 TOR yeast	MEP2-GFP yeast	AGP1 TOR yeast	LAP4 cherry2	MEP2-GFP pick2	RPL19A GFP CP2	CIT2 GFP CP2	AGP1 GFP CP2	s288c autofluor	others
CN(CCc1ccccc1)C1CCCN(S(=O)(=O)N(C)C)C1 (stereo unspecified)	103	95	104	106	100	.	.	.	.	.	.
Cc1ccc(S(=O)(=O)N2CCCCC2)cc1NC(=O)CNC(C)c1ccc(Cl)c(Cl)c1 (stereo unspecified)	110	119	120	123	115	.	.	.	.	.	.
CC(=O)/C=C1/C(=O)Nc2ccccc21	89	121	85	80	95	.	.	.	.	.	.
O=C(c1ccc(C(=O)N2CCCc3ccccc32)s1)N1CCCc2ccccc21	84	171*	67	115	103	125	164*	101	118	142	1.3	s288c autofl DR=0.66;TORC1 bypass gr=2
CN(C)c1ccc(-c2c(-c3ccc4c(c3)OCO4)noc2-c2ccsc2)cn1	91	155*	62	88	71	103	110	98	106	98	.
CN(O)/C=c1/ccc2c(n1)C(=O)C=CC=2	90	275*	116	98	87	.	.	.	.	.	0.21
COc1ccccc1CN1CN(S(=O)(=O)c2ccccc2)c2nc3ccccc3nc21	98	105	92	94	103	.	.	.	.	.	.
CC(=O)[C@]1(O)Cc2c(O)c3c(c(O)c2[C@@H](O[C@H]2C[C@H](N)[C@H](O)[C@H](C)O2)C1)C(=O)c1ccccc1C3=O	107	152*	91	119	89	151*	153*	111	140	108	2.7
Cc1ccc(C(=O)NCc2ccc(F)cc2)cc1NC1=NC2CS(=O)(=O)CC2S1 (stereo unspecified)	98	100	102	110	98	.	.	.	.	.	.
CC(Oc1ccc(C#N)cc1)C(=O)NC1CCCC1 (stereo unspecified)	96	99	95	96	93	.	.	.	.	.	.
O=C1c2cccc3c([N+](=O)[O-])ccc(c23)C(=O)N1CCc1ccccn1	96	152*	123	167	88	.	.	.	.	.	12
Cc1ccc(S(=O)(=O)NCCC(=O)NCc2cccnc2)cc1	100	104	97	97	99	.	.	.	.	.	.
Oc1c(Br)cc(Br)cc1/C=N/c1nccs1	83	194*	73	88	59	132	122	75	107	93	.
O=C(CCNC(=O)c1ccccc1)NNC(=O)COc1ccccc1Cl	100	100	102	103	98	.	.	.	.	.	.
CCN(CC)c1ccc(/C=C2/C(=O)c3ccc(C(=O)O)cc3C2=O)cc1	134	298*	231*	365*	124	285*	377*	119	250*	110	21
COc1ccc(/C(C)=N/Nc2ccccc2Cl)c(O)c1	63	94	97	146	46	98	108	107	109	97	.
S=C(NCCc1ccccc1)NC1CCCCCC1	107	111	105	95	101	.	.	.	.	.	.
Cc1cccc(N2C(=O)CC(Sc3ncn[nH]3)C2=O)c1 (stereo unspecified)	93	140	78	90	93	.	.	.	.	.	.
COc1ccc(C2OC(=O)CC2C(=O)NCc2ccccc2Cl)cc1OC (stereo unspecified)	104	102	105	104	103	.	.	.	.	.	.
CCCOc1ccc(C(=O)NNC(=S)NC(=O)CC)cc1	89	259*	81	107	87	.	.	.	.	.	1.4	s288c autofl DR=0.93;TORC1 bypass gr=3
COc1cc(C(=O)N2CCN(c3ccccc3Cl)CC2)ccc1OCC(=O)N1CCOCC1	107	107	109	103	115	.	.	.	.	.	.
Nc1nc(SCC(=O)Nc2ccc([N+](=O)[O-])cc2)[nH]c(=O)c1NC(=O)c1ccc(Br)cc1	100	95	106	96	101	.	.	.	.	.	.
Cc1ccc(NC(=O)CCNS(=O)(=O)c2ccc(Br)s2)cc1	104	99	98	99	98	.	.	.	.	.	.
Cc1c(Br)c(=O)oc2c(Br)c(O)ccc12	106	94	101	94	75	.	.	.	.	.	.
Cc1ccc(C2=NOC(=O)/C2=C\c2ccccc2)cc1	96	142	101	93	96	.	.	.	.	.	.
SMILES	RPL19A-GFP yeast	LAP4 TOR yeast	CIT2 TOR yeast	MEP2-GFP yeast	AGP1 TOR yeast	LAP4 cherry2	MEP2-GFP pick2	RPL19A GFP CP2	CIT2 GFP CP2	AGP1 GFP CP2	s288c autofluor	others
COc1cccc(NC(=O)c2cccc(Cl)c2)c1	95	153*	65	92	75	104	105	103	88	91	.
O=C1N(c2ccccc2C(F)(F)F)O[C@@]1(c1ccccc1)C1CCCC1	96	110	105	92	99	109	105	106	113	101	-0.2
CCN1CCN(Cc2c(O)ccc3c2O/C(=C\C=C\c2ccccc2)C3=O)CC1	84	153*	61	108	68	104	103	100	113	100	.
CS(=O)(=O)c1nc(-c2ccccc2)cc(C(F)(F)F)n1	86	160*	80	142	111	.	.	.	.	.	0.51
NNC(=O)COc1ccc2oc3c(c2c1)CCCC3	101	98	86	107	95	.	.	.	.	.	.
COc1cc2c(cc1CNC[C@H]1O[C@@H](n3cnc4c(N)ncnc43)[C@H](O)[C@@H]1O)OCO2	97	96	99	97	101	.	.	.	.	.	.
